The values below come from PubChem BioAssay (NCI).

About 83,000 compounds went through this panel and 20% of them were active in at least one assay; those are over-represented in the sample as a whole.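 The endpoint reported here, percent growth, reads 100 for growth as untreated, 0 for no net growth and -100 for all cells dead.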 A number with no mark means an inactive call. Active and inactive are the calls of the source. How the source made its calls: active means growth percent below 10; inactive means the rest.

Among the test systems are NCI-H23 lung; NCI-H226 lung; NCI-H322M lung; HOP-62 NSCLC; NCI-H460 lung; HOP-92 NSCLC; NCI-H522 lung; A549/ATCC NSCLC; 786-0 renal; COLO 205 colon.
Test in all cases: NCI-60 one-dose screen, 48 h (100 = growth as untreated, 0 = no growth, -100 = all killed)
Conditions in all cases: 10 µM unless noted

For the compound `O=C(/C=C/c1cccs1)c1ccc(Cl)nc1`, the growth in the assay with NCI-H23 lung was 102%; with NCI-H226 lung, 107%; in the assay on NCI-H322M lung it was 99.3%; in the assay on HOP-62 NSCLC, 94.9%; in the assay on NCI-H460 lung, 106%; in the assay on HOP-92 NSCLC, 105%. Besides, the growth is 82% with NCI-H522 lung, 98.6% in the assay on A549/ATCC NSCLC, 93.7% in the assay with 786-0 renal and 108% with COLO 205 colon.

With `COc1ccc(C2=Nc3c/c(=C\c4c(O)[nH]c5ccc(Cl)cc45)ccc3=N2)cc1`, the growth in the assay on NCI-H23 lung was 52.1%; in the assay with NCI-H226 lung it was 66.5%; in the assay with NCI-H322M lung, 81.9%; in the assay with HOP-62 NSCLC it was 28.2%; in the assay on NCI-H460 lung it was 43.5%; in the assay with HOP-92 NSCLC, 52.8%. Moreover, the growth with NCI-H522 lung is 29.3%; in the assay on A549/ATCC NSCLC, 62.5%; in the assay on 786-0 renal, 43.6%; in the assay on COLO 205 colon it was -9.26% (active).

In the case of `CC1Cc2c(Cl)ncnc2N(C)c2ccc(F)cc21` (stereo not given), the growth is 103% in the assay on NCI-H23 lung; 94.5% in the assay on NCI-H226 lung; 99.5% in the assay on NCI-H322M lung; 93.2% with HOP-62 NSCLC; 108% in the assay on NCI-H460 lung; 65.8% in the assay on HOP-92 NSCLC. Besides, the growth with NCI-H522 lung was 89.3%; with A549/ATCC NSCLC, 70%; in the assay with 786-0 renal it was 79%; in the assay with COLO 205 colon it was 92.5%.

In the case of `N#C/C(=C/c1ccc([N+](=O)[O-])cc1)n1nnc2cc(F)c(F)cc21`, the growth was 93.8% with NCI-H23 lung; 102% in the assay on NCI-H226 lung; 98.4% with NCI-H322M lung; 96.6% in the assay on HOP-62 NSCLC; 33.1% in the assay with NCI-H460 lung; 99.6% in the assay with HOP-92 NSCLC. For the same compound, the growth in the assay with NCI-H522 lung was 62.6%; in the assay on A549/ATCC NSCLC, 87.6%; in the assay with 786-0 renal, 42.1%; in the assay with COLO 205 colon, 77.4%.

Take `O=C(Nc1ncc(Cc2ccc(Cl)c(C(F)(F)F)c2)s1)c1ccc2nnsc2c1`: the growth in the assay with NCI-H23 lung is 37.4%; in the assay on NCI-H226 lung, 66.5%; in the assay with NCI-H322M lung, 69.2%; with HOP-62 NSCLC, 51.5%; with NCI-H460 lung, 27.2%; in the assay with HOP-92 NSCLC, 64.9%. In addition, the growth with NCI-H522 lung is 38.7%; in the assay with A549/ATCC NSCLC it was 40.7%; in the assay with 786-0 renal, 53.2%; with COLO 205 colon it was 57.3%.

For the compound `COC1C[C@H](O[C@@H]2C[C@H](O[C@@H]3C[C@H](O[C@@H]4C(=O)c5c(cc6cc(O[C@H]7C[C@@H](O[C@H]8C[C@@H](O)[C@H](O)C(C)O8)[C@H](O)C(C)O7)c(C)c(O)c6c5O)C[C@H]4C(OC)C(=O)[C@@H](O)[C@@H](C)O)OC(C)[C@H]3O)OC(C)[C@@H]2O)OC(C)[C@@H]1O` (stereo not given in full), the growth in the assay with NCI-H23 lung is -1.75% (active); with NCI-H226 lung, 3.22% (active); in the assay on NCI-H322M lung, 6.22% (active); with HOP-62 NSCLC, -7.62% (active); in the assay with NCI-H460 lung, 6.26% (active); in the assay on HOP-92 NSCLC, -12.1% (active). The growth in the assay on NCI-H522 lung was -33.1% (active); with A549/ATCC NSCLC, 1.74% (active); in the assay with 786-0 renal it was -5.74% (active); in the assay with COLO 205 colon, -78.3% (active).

For the compound `N=C(N)c1ccc(-c2ccc(-c3ccc(Cl)cc3)s2)nc1`, the growth is 62.8% with NCI-H23 lung; 84.5% in the assay with NCI-H226 lung; -30.3% (active) in the assay on NCI-H322M lung; 36% in the assay on HOP-62 NSCLC; -90.2% (active) in the assay on NCI-H460 lung; 65.1% in the assay with HOP-92 NSCLC. For the same compound, the growth with NCI-H522 lung is -52.5% (active); in the assay on A549/ATCC NSCLC, -30.8% (active); in the assay on 786-0 renal, 71.3%; in the assay with COLO 205 colon, -71.8% (active).

In the case of `N#Cc1nn(-c2cc(=O)[nH]c3ccc(Cl)cc23)c(N)c1C#N`, the growth is 104% in the assay with NCI-H23 lung; 99.4% in the assay with NCI-H226 lung; 91.9% in the assay with NCI-H322M lung; 87.2% in the assay with HOP-62 NSCLC; 114% in the assay with NCI-H460 lung; -79.6% (active) with HOP-92 NSCLC. Moreover, the growth in the assay on NCI-H522 lung was 87.1%; in the assay on A549/ATCC NSCLC, 98.3%; with 786-0 renal it was 93.4%; in the assay with COLO 205 colon it was 100%.

With `O=C(Cc1ccccc1)Nc1nc(O)c(/C=C2\C(=O)C=Cc3ccccc32)s1`, the growth was 90.7% with NCI-H23 lung; 100% with NCI-H226 lung; 98.2% with NCI-H322M lung; 107% in the assay with HOP-62 NSCLC; 99.4% in the assay with NCI-H460 lung; 85.2% in the assay on HOP-92 NSCLC. Moreover, the growth was 90.5% in the assay with NCI-H522 lung, 101% with A549/ATCC NSCLC, 102% in the assay with 786-0 renal and 111% in the assay on COLO 205 colon.

Turning to `Cn1cc(-c2csc(-c3ccc(Cl)cc3)n2)c2cccnc21`, the growth in the assay on NCI-H23 lung is -49.3% [100 µM] (active); in the assay with NCI-H226 lung it was -14.3% [100 µM] (active); in the assay on NCI-H322M lung, -8.35% [100 µM] (active); in the assay with HOP-62 NSCLC, -53.7% [100 µM] (active); in the assay on NCI-H460 lung, -16.4% [100 µM] (active); in the assay with HOP-92 NSCLC it was -69.2% [100 µM] (active). Besides, the growth in the assay with NCI-H522 lung was 9.55% [100 µM] (active); in the assay on A549/ATCC NSCLC it was 9.96% [100 µM] (active); in the assay on 786-0 renal it was -61.4% [100 µM] (active); with COLO 205 colon, -65.8% [100 µM] (active).

For `CC(=O)N(N=Nc1ccccc1)c1cccc2ccccc12`, the growth in the assay on NCI-H23 lung is 86.9%; with NCI-H226 lung, 92.5%; with NCI-H322M lung, 94.3%; with HOP-62 NSCLC it was 90.5%; in the assay on NCI-H460 lung, 55.7%; in the assay on HOP-92 NSCLC it was 96.5%. Besides, the growth was 75.1% with NCI-H522 lung, 97.4% in the assay with A549/ATCC NSCLC, 97.6% in the assay with 786-0 renal and 91.9% in the assay on COLO 205 colon.

On to `CC1=Nc2cnc(Nc3ccc(OCCN4CCCCC4)cc3)nc2Nc2ccccc21`, for which the growth is 71.5% in the assay with NCI-H23 lung; 81.3% with NCI-H226 lung; 42% in the assay on NCI-H322M lung; 81.4% in the assay with HOP-62 NSCLC; 61.6% in the assay with NCI-H460 lung; 32% in the assay with HOP-92 NSCLC. In addition, the growth in the assay with NCI-H522 lung is 70.7%; in the assay on A549/ATCC NSCLC it was 77.2%; in the assay on 786-0 renal, 48.5%; in the assay on COLO 205 colon, 63.7%.

`COc1ccccc1Nc1nc2c(s1)C1=CC[C@H]3[C@@H]4CC[C@H]([C@H](C)CCCC(C)C)[C@@]4(C)CC[C@@H]3[C@@]1(C)CC2`: the growth was 93.3% with NCI-H23 lung; 103% in the assay on NCI-H226 lung; 101% in the assay with NCI-H322M lung; 95.9% with HOP-62 NSCLC; 108% in the assay with NCI-H460 lung; 90.8% in the assay with HOP-92 NSCLC. The growth was 106% in the assay on NCI-H522 lung, 103% in the assay on A549/ATCC NSCLC, 114% in the assay on 786-0 renal and 106% in the assay on COLO 205 colon.
